Assay results published in PubChem BioAssay (NCATS).
Results filed as inconclusive are left out. Activity calls are given as the source filed them. Calls follow the shape of the dose curve; as a rule, active = well fitted curve in the direction sought with a large enough effect; inconclusive = small, poorly fitted or top-dose-only effect, or another doubt; inactive = no such curve, though single readings can be large; an effect the other way counts as inactive or inconclusive.

Legend:
[1] = biological target: Protein phosphatase 1D (Homo sapiens) (UniProt O15297); assay: RapidFire Mass Spectrometry qHTS Assay for Modulators of WT P53-Induced Phosphatase 1 (WIP1) (AID 1347424);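 also: amount of dephosphorylated VEPPL-S-QETFS peptide product formed by WIP1; series mostly up to about 63 µM; plate controls were DMSO wells for no effect and GSK830371 inhibitor control at 10 µM for full effect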
How it was run: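 Mass-spectrometric measurement of dephosphorylated peptide after a 5 min room-temperature reaction of 10 nM WIP1 with 2 uM phosphopeptide, following 1 h compound preincubation in 30 mM MgCl2 buffer.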

[2] = biological target: Protein phosphatase 1D (Homo sapiens) (UniProt O15297); assay: Rhodamine-PBP qHTS Assay for Modulators of WT P53-Induced Phosphatase 1 (WIP1) (AID 1347425); also: % of control where 0% means no effect
How it was run: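 WIP1 (5 nM final) was preincubated with compound for 1 hour at room temperature. It then dephosphorylated 10 uM VEPPL-pS-QETFS peptide in Tris-HCl pH 7.5 with 30 mM MgCl2. Released Pi was detected by 10 uM Rh-PBP fluorescence (ex 525/em 598 nm) read at 1-min intervals for 11 min, as delta f1 - f0.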

[3] = Primary qHTS for inhibitors of La Crosse Virus (LACV) - induced cell death in SH-SY5Y cells (AID 1508616);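 also: top concentration of the series differs between compounds; 0% = infected DMSO wells and 100% = uninfected DMSO wells; higher means more rescue of cells from virus-induced death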
How it was run: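 Cytopathicity rescue screen: compounds pinned onto SH-SY5Y cells, which are then infected with LACV (MOI 0.01) and held 6 days at 37C. Percent activity is scaled between infected DMSO control and uninfected DMSO control.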

[4] = biological target: Calcium and integrin-binding protein 1 (Homo sapiens) (UniProt Q99828); assay: Primary qHTS for Identification of Calcium Integrin Binding Protein 1 (CIB1) Competitor (AID 1508620);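 also: GST tagged CIB1 binding a fluorescein labelled alphaIIb integrin peptide tracer; top concentration of the series differs between compounds; % is scaled to controls: 0 for no effect and ±100 for the full control effect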
How it was run: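 Fluorescence polarization competition: CIB1-GST (1 uM final) preincubated with compound 15 min at room temperature, then FITC-labeled alphaIIb peptide (100 nM final) added for another 15 min. Polarization read at Ex 480/Em 540.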

[5] = biological target: Calcium and integrin-binding protein 1 (Homo sapiens) (UniProt Q99828); assay: Confirmatory qHTS for Identification of Calcium Integrin Binding Protein 1 (CIB1) Competitor (AID 1508617); also: % is scaled to controls: 0 for no effect and ±100 for the full control effect; nearly all actives have a fitted effect of over 65% in size
How it was run: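 FP competition: CIB1-GST (1 uM final) in 5 mM HEPES pH 7.4, 125 mM NaCl, 5 mM CaCl2, 0.01% Tween20 preincubated 15 min RT with compounds (up to 114 uM), then FITC-alphaIIb peptide (100 nM), 15 min RT; Ex 480/Em 540.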

Sequence of Calcium and integrin-binding protein 1 (Homo sapiens) (Q99828 whole entry, looked up): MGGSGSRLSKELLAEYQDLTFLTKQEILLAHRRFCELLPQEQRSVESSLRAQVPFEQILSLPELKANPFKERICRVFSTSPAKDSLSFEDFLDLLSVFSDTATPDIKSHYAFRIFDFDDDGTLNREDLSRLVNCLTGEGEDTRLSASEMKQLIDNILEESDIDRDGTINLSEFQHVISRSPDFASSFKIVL
Sequence of Protein phosphatase 1D (Homo sapiens) (O15297 whole entry, looked up): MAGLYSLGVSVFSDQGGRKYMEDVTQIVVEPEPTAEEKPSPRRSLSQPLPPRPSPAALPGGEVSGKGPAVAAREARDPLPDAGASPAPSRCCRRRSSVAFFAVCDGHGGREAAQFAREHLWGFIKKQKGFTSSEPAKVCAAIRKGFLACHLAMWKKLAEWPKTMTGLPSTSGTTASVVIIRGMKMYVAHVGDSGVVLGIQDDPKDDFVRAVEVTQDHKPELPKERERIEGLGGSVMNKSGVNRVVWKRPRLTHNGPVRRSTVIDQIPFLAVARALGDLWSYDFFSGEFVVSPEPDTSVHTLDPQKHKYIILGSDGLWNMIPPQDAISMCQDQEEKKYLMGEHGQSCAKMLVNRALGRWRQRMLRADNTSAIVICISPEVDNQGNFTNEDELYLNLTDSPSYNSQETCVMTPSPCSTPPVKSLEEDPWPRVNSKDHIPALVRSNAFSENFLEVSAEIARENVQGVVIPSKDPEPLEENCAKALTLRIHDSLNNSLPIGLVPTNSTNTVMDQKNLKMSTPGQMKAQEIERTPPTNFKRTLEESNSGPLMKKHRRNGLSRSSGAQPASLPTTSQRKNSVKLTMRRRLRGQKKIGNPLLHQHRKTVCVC

CCOc1ccc2ccccc2c1C(=O)N[C@@H]1C(=O)N2[C@@H]1SC(C)(C)[C@@H]2C(=O)O
inactive: outcome [1] | outcome [2] | outcome [3] | outcome [4]

CC[N+](CC)(CC)CCOc1ccc(/C=C/c2ccccc2)cc1
inactive: outcome [1] | outcome [2] | outcome [3] | outcome [4]

Cc1cc2c(cc1S(N)(=O)=O)S(=O)(=O)CCC2
inactive: outcome [1] | outcome [2] | outcome [3] | outcome [4]

C[C@H]1O[C@H](O[C@H]2[C@H](O)[C@@H](O)[C@@H](O[C@H]3[C@H](O)[C@@H](O)[C@H](O)O[C@@H]3CO)O[C@@H]2CO)[C@H](O)[C@@H](O)[C@@H]1N[C@H]1C=C(CO)[C@@H](O)[C@H](O)[C@H]1O
inactive: outcome [1] | outcome [2] | outcome [3] | outcome [4]

O=c1[nH]c(=O)c2[nH]c(=O)[nH]c2[nH]1
inactive: activity change, negative = inhibition [1] -6.34% [at 12.6 µM] | activity change, negative = inhibition [2] 10.4% [at 11.5 µM] | activity change [3] 1.46% [at 0.858 µM] | outcome [4]

OCC(CO)N[C@H]1C[C@](O)(CO)[C@@H](O)[C@H](O)[C@H]1O
inactive: outcome [1] | outcome [2] | outcome [3] | outcome [4]

CN1CCOC(c2ccccc2)c2ccccc2C1 (stereo not drawn)
inactive: outcome [1] | outcome [2] | outcome [3] | outcome [4]

Cc1cc(CC(=O)O)n(C)c1C(=O)c1ccc(Cl)cc1
inactive: outcome [1] | outcome [2] | outcome [3] | outcome [4]

CC1(C)[C@@H]2CC[C@@]1(C)C(=O)C2
inactive: outcome [1] | outcome [2] | outcome [3] | outcome [4]

COC(=O)[C@H]1[C@H]2C[C@@H]3c4[nH]c5cc(OC)ccc5c4CCN3C[C@H]2C[C@@H](OC(=O)COc2ccc(OC)cc2)[C@@H]1OC
inactive: outcome [1] | outcome [2] | outcome [3] | outcome [4]

Cc1cccc(Nc2cc(Cl)nc(SCC(=O)O)n2)c1C
inactive: outcome [1] | outcome [2] | outcome [3] | outcome [4]

O=c1cc(CO)occ1O
inactive: outcome [1] | outcome [2] | outcome [3] | outcome [4]

CCOC(=O)c1ccc(O)cc1
inactive: outcome [1] | outcome [2] | outcome [3] | outcome [4]

CC/C=C(\C(=O)N[C@@H]1C(=O)N2C(C(=O)OCOC(=O)C(C)(C)C)=C(COC(N)=O)CS[C@H]12)c1csc(N)n1
inactive: outcome [1] | outcome [2] | outcome [3] | outcome [4]

C[C@]12CC[C@@H]3c4ccc(O)cc4CC[C@H]3[C@@H]1CC[C@@H]2OC(=O)CCC1CCCC1
inactive: outcome [1] | outcome [2] | outcome [3] | outcome [4]

[O-][n+]1cccc(CO)c1
inactive: outcome [1] | outcome [2] | outcome [3] | outcome [4]

Cc1ncc(COP(=O)(O)O)c(C=O)c1O
inactive: outcome [1] | outcome [3] | outcome [4]

CC(C)(C)C(=O)NCCCC(=O)O
inactive: outcome [1] | outcome [2] | outcome [3] | outcome [4]

Nc1ccc(S(=O)(=O)Nc2ccc(Cl)nn2)cc1
inactive: outcome [2] | outcome [3]

NS(=O)(=O)c1cc2c(cc1C(F)(F)F)NC(Cc1ccccc1)NS2(=O)=O (stereo not drawn)
inactive: outcome [1] | outcome [2] | outcome [4]

O=C1c2c(O)cccc2Cc2cccc(O)c21
inactive: outcome [1] | outcome [2] | outcome [3] | outcome [4]

CC1(C)OC(=O)NC1=O
inactive: outcome [1] | outcome [2] | outcome [4]

CC(O)COc1ccccc1 (stereo not drawn)
inactive: outcome [1] | outcome [2] | outcome [4]

Cc1cc(O)cc2c1O[C@](C)(CCC[C@H](C)CCC[C@H](C)CCCC(C)C)CC2
inactive: outcome [1] | outcome [2] | outcome [4]

CCCOC(=O)c1ccccc1
inactive: outcome [1] | outcome [2] | outcome [4]

CC(=O)Oc1c(C)c(C)c2c(c1C)CC[C@@](C)(CCC[C@H](C)CCC[C@H](C)CCCC(C)C)O2
inactive: outcome [1] | outcome [2] | outcome [4]

O=C(O)CC(O)C(=O)O (stereo not drawn)
inactive: outcome [1] | outcome [2] | outcome [4]

CC12CCC(CC1)C(C)(C)O2
inactive: outcome [1] | outcome [2] | outcome [3] | outcome [4]

C[C@H](N)[C@H](O)c1cccc(O)c1
inactive: outcome [1] | outcome [2] | outcome [3] | outcome [4]

COc1cc(C(=O)N2CCOCC2)cc(OC)c1OC
inactive: outcome [1] | outcome [2] | outcome [3] | outcome [4]

CCCCCCCCCCCCCCCCCCOCC(O)CO (stereo not drawn)
inactive: outcome [1] | outcome [2] | outcome [3] | outcome [4]

CCC(=O)Nc1ccc(O)cc1
inactive: outcome [1] | outcome [2] | outcome [4]

NCC(=O)CCC(=O)O
inactive: outcome [1] | outcome [2] | outcome [3] | outcome [4]

O=C1OC(OC(=O)c2cccnc2Nc2cccc(C(F)(F)F)c2)c2ccccc21 (stereo not drawn)
inactive: outcome [1] | outcome [2] | outcome [4]

CCOc1nc2cccc(C(=O)O)c2n1Cc1ccc(-c2ccccc2-c2nn[nH]n2)cc1
inactive: outcome [1] | outcome [2] | outcome [4]

NC(CSCC(=O)O)C(=O)O (stereo not drawn)
inactive: outcome [1] | outcome [2] | outcome [4]

CC(=O)CCC(=O)O
inactive: outcome [1] | outcome [2] | outcome [3] | outcome [4]

CCN(CC)CCSC(=O)C(c1ccccc1)c1ccccc1
inactive: outcome [1] | outcome [2] | outcome [4]

C[C@@H]1CC[C@@]2(OC1)O[C@H]1C[C@H]3[C@@H]4CC[C@H]5C[C@@H](O)CC[C@]5(C)[C@H]4CC(=O)[C@]3(C)[C@H]1[C@@H]2C
inactive: activity change, negative = inhibition [1] 12.5% [at 6.17 µM] | activity change, negative = inhibition [2] 1.62% [at 4.81 µM] | activity change, negative = inhibition [4] -1.41% [at 12.4 µM]

CC(C)(C)C(=O)C(Oc1ccc(Cl)cc1)n1ccnc1 (stereo not drawn)
inactive: outcome [1] | outcome [2] | outcome [4]

CC(=O)Nc1ccc(/C=N/NC(N)=S)cc1
inactive: outcome [1] | outcome [2] | outcome [3] | outcome [4]

COc1ccc(S(=O)(=O)Nc2nnc(CC(C)C)s2)cc1
inactive: outcome [1] | outcome [2] | outcome [3] | outcome [4]

O=c1[nH]cnc2c1ncn2[C@@H]1O[C@H](CO)[C@@H](O)[C@H]1O
inactive: outcome [1] | outcome [2] | outcome [3] | outcome [4]

CCCCN1CCCC[C@H]1C(=O)Nc1c(C)cccc1C
inactive: outcome [1] | outcome [2] | outcome [4]

c1ccc2c(CC3=NCCN3)cccc2c1
inactive: outcome [1] | outcome [2] | outcome [3] | outcome [4]

O=C(O)CN1C(=O)c2cccc3cccc(c23)C1=O
inactive: outcome [1] | outcome [2] | outcome [3] | outcome [4]

CCCCOc1cc(C(=O)OCCN(CC)CC)ccc1N
inactive: outcome [1] | outcome [2] | outcome [3] | outcome [4]

COc1ccc2c(c1)C(=O)N(CCc1ccc(S(=O)(=O)NC(=O)NC3CCCCC3)cc1)C(=O)C2(C)C
inactive: outcome [3] | outcome [4]

CCCCC(CC)COC(=O)c1ccccc1O (stereo not drawn)
inactive: outcome [2] | outcome [3]

CCOC(CN1CCN(CC(C)C(=O)c2ccccc2)CC1)c1ccccc1 (stereo not drawn)
inactive: outcome [2] | outcome [3] | outcome [4]

O=Cc1ccccc1C=O
inactive: outcome [2] | outcome [3] | outcome [4]

CC(=O)NC(Cc1ccccc1)C(=O)O (stereo not drawn)
inactive: outcome [2] | outcome [3] | Potency [5] | outcome [4]

CN1CCCCC1CCN1c2ccccc2Sc2ccc(S(C)=O)cc21 (stereo not drawn)
inactive: outcome [2] | outcome [4]

NCCNCCNCCN
inactive: outcome [2] | outcome [3]

C[C@@H]1C[C@H]2[C@@H]3C[C@H](F)C4=CC(=O)C=C[C@]4(C)[C@@]3(F)[C@@H](O)C[C@]2(C)[C@@]1(O)C(=O)CO
inactive: outcome [2] | outcome [3] | outcome [4]

N[C@@H](CSSC[C@H](N)C(=O)O)C(=O)O
inactive: activity change, negative = inhibition [2] 14.5% [at 0.575 µM] | activity change [3] -4.86% [at 0.0343 µM] | activity change, negative = inhibition [4] 1.18% [at 1.07 µM]

O=S(=O)(O)c1cc(I)c(O)c2ncccc12
inactive: outcome [2] | outcome [3] | outcome [4]

Cc1c(Cl)cccc1Nc1ccccc1C(=O)O
inactive: outcome [4]

CCOC(=O)[C@H](CCc1ccccc1)N[C@@H](C)C(=O)N1C(=O)N(C)C[C@H]1C(=O)O
inactive: outcome [2] | outcome [4]

CO/N=C(\C(=O)N[C@@H]1C(=O)N2C(C(=O)O)=C(CSc3nc(=O)c(O)nn3C)CS[C@H]12)c1csc(N)n1
inactive: outcome [2] | outcome [3] | outcome [4]

O=C1O[C@H]([C@@H](O)CO)C(O)=C1O
inactive: outcome [2] | outcome [3]

CCCc1c(OCCCCc2nn[nH]n2)ccc(C(C)=O)c1O
inactive: outcome [2] | outcome [4]

C=CCn1c(=O)n([C@@H]2O[C@H](CO)[C@@H](O)[C@H]2O)c2nc(N)[nH]c(=O)c21
inactive: outcome [2] | outcome [3] | outcome [4]

Nc1ccc(S(=O)(=O)Nc2ccccc2)cc1
inactive: outcome [2] | outcome [4]

Cc1cc(C(C#N)c2ccc(Cl)cc2)c(Cl)cc1NC(=O)c1cc(I)cc(I)c1O (stereo not drawn)
inactive: outcome [3] | Potency [5]

CCCCOC(=O)c1ccc(O)cc1
inactive: outcome [2] | outcome [3] | outcome [4]

CC(C)(C)NCC(O)COc1ccc(NC(=O)NC2CCCCC2)cc1 (stereo not drawn)
inactive: outcome [2] | outcome [3] | outcome [4]

NC(=O)N/N=C/c1ccc([N+](=O)[O-])o1
inactive: outcome [2] | outcome [3] | outcome [4]

O=C(O)[C@@H]1CSCN1
inactive: outcome [2] | outcome [3] | outcome [4]

CC(C)(O)c1ccccc1CC[C@@H](SCC1(CC(=O)O)CC1)c1cccc(/C=C/c2ccc3ccc(Cl)cc3n2)c1
inactive: outcome [3]

CCN(CC)CCNC(C(=O)OCCC(C)C)c1ccccc1 (stereo not drawn)
inactive: outcome [2] | outcome [3] | outcome [4]

N[C@H](C(=O)O)c1ccc(O)cc1
inactive: outcome [2] | outcome [3] | outcome [4]

[Cl][In]([Cl])[Cl]
inactive: outcome [4]

CN(C)CCCO[C@@H]1[C@H]2OC(C)(C)O[C@H]2O[C@@H]1C(O)CO (stereo partly drawn)
inactive: outcome [2] | outcome [4]

CCn1cc(C(=O)O)c(=O)c2cnc(N3CCNCC3)nc21
inactive: outcome [2] | outcome [4]

C/C(=C(\CCOP(=O)(O)O)SC(=O)c1ccccc1)N(C=O)Cc1cnc(C)nc1N
inactive: activity change, negative = inhibition [2] -15.2% [at 4.81 µM] | activity change [3] -1.14% [at 0.431 µM] | activity change, negative = inhibition [4] -4.19% [at 12.4 µM]

CN(C)CCN(Cc1ccccc1)c1ccccn1
inactive: outcome [2] | outcome [3]

Cc1cc2nc3c(=O)[nH]c(=O)nc-3n(C[C@H](O)[C@H](O)[C@H](O)CO)c2cc1C
inactive: outcome [2] | outcome [3]

CC1(C)Oc2ccc(C#N)cc2[C@@H](N2CCCC2=O)[C@@H]1O
inactive: outcome [2] | outcome [3] | outcome [4]

O=C(O)c1ccccc1-c1ccc(C(F)(F)F)cc1
inactive: outcome [2] | outcome [4]

COc1ccc2cc1Oc1ccc(cc1)C[C@H]1c3c(cc4c(c3Oc3cc5c(cc3OC)CCN(C)[C@@H]5C2)OCO4)CCN1C
inactive: outcome [2] | outcome [3] | outcome [4]
